This passage reports binding signal results from paper PMC12136788.

T1: UNK ZnF1-3 (human, UniProt Q9C0B0 31-174)
T1 sequence: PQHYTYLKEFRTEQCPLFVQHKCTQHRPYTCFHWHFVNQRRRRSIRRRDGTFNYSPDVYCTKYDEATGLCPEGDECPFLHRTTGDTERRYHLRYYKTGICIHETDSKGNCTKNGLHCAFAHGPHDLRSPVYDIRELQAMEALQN

B1: chr4:144460044:144460045:+_ENSG00000153147_ENST00000283131|hu_mus|hu_hu_hu_mus_False|1_78 (ssRNA)
RNA: GGGAGUUCUACAGUCCGACGAUCACGGUCCAUAGCCUGAAGAUCAACUUGCGGAUUCCAAUCAGAAUCAUAUAAAAUGACUACAUCAGCAGUUGCAAGAUUGAUGCCCAGACCACCAGCACGUGUGCUUAGCAUAAAAACAAACAACAGAGGAUUGAGCAUCA
B2: 32049908_32050383_1188_CDS_ENSMUSG00000039262_ENSMUST00000036691|mouse|control|control (ssRNA)
RNA: GGGAGUUCUACAGUCCGACGAUCUUCUUUCCCAUCUUGGUCGUUCAUCUGGAACUGUCUGAAAGGAACACGGGGUUCCAGGCGGAGCUGAGGAAGGGGAAAAGAGCUUCGUUCCACCGUAGUCUGGUUCUCUGAUGACUGUGGCAACAGAGGAUUGAGCAUCA
B3: chr16:1859243:1859244:-_ENSG00000063854_ENST00000397353|hu_mus|FALSE|FALSE (ssRNA)
RNA: GGGAGUUCUACAGUCCGACGAUCAAUUAACUGAAAAGUAGACUGUCCUGCAUUAGCAGCAGGCCAGUCGGUUAGAAGUCCCUGUCCCAGCGUGGGUGUGCCUCAGUCCCGAGGCACCUUGAACUGGUCCUUCUCCCUGCGGAUCAACAGAGGAUUGAGCAUCA
B4: chr17:35122734:35122735:+_ENSMUSG00000007050_ENSMUST00000114011|mus_mus|FALSE|FALSE (ssRNA)
RNA: GGGAGUUCUACAGUCCGACGAUCUCCAUCCCUCAAAUGUAUUACAUGUCGCCACGGAAGGGCUUAGGAUGCUGCUCCCAUCUCCAGGAAAGAUGAGAAAAAGGUACAGACUGGGAGCCAGUCCAGGACCAUUCUGCAGUUCCUCAACAGAGGAUUGAGCAUCA
B5: chr19:15981513:15981514:-_ENSMUSG00000024640_ENSMUST00000025542|mus_hu|motif|central (ssRNA)
RNA: GGGAGUUCUACAGUCCGACGAUCUAAAGCAUCAUCUCCUUUGGCAUUGCCAAUGCGGAAUGGAAUAUUCAUCUUGCUUCGGUUUUGGGGCUCCACUGGACAAACGUAGAAUCCUUGAGAAUUAUCAAUAAUCUCAUAAAUUGUCAACAGAGGAUUGAGCAUCA
B6: chr2:122485053:122485054:-_ENSG00000155438_ENST00000285814|hu_mus|FALSE|FALSE (ssRNA)
RNA: GGGAGUUCUACAGUCCGACGAUCUAAGCCUGAGUUUCAUAAGGAUAGUAAAACUGAGGGACCGAUGAAGCCUGAAGACAAAUUCAGGACAGGAAAGGGCACAGUCAGGUUCCCAGUGGCUUUCCUCACUGGAAAACCAAACAUCAACAGAGGAUUGAGCAUCA
B7: chr10:70021928:70021929:-_ENSMUSG00000037747_ENSMUST00000162251|mus_mus|motif|central (ssRNA)
RNA: GGGAGUUCUACAGUCCGACGAUCAUGCAUGCUUCAGUGGGGACAUCUGAUGGCAGAUGGACAACAGAGGGUAAUGCUCCGGUGGGAAGACAGGGUGUGUGGGGCGGGGAAGGGGCGAAAGUGGUGUUAGCGUCCGACACUGAUCAACAGAGGAUUGAGCAUCA
B8: chr11:54532911:54532912:-_ENSMUSG00000052298_ENSMUST00000064104|mus_mus|motif|central (ssRNA)
RNA: GGGAGUUCUACAGUCCGACGAUCGCAGAGGGGCUGGAGGUGCAAUGAAAAGGCUUAAAAUGGAAAAAUUACAAUACAGUGCGGGCAGUCACAGAAAAGACCAUGCUAAGAUCCGAUCCAUGUCAAUUAAACAUUGAAAAUUCACAACAGAGGAUUGAGCAUCA
B9: 181288587_181288707_5387_3pUTR_ENSMUSG00000000826_ENSMUST00000072334|mouse|control|control (ssRNA)
RNA: GGGAGUUCUACAGUCCGACGAUCUCAUAAUCCAGUGGCUUGGUUUGGCCAUUAAGACCAGAGGACAUGGUUACUUGCUCUGGAGUAAAAAGCUAGAGCUGUUAGGCAAGAAUUCAACCACUAAGGGGCCAGACACUGUGAGGGCAACAGAGGAUUGAGCAUCA
B10: chr19:16212804:16212805:+_ENSG00000167460_ENST00000300933|hu_mus|hu_hu_hu_mus_False|18_68 (ssRNA)
RNA: GGGAGUUCUACAGUCCGACGAUCAACAAUUCUGGAGUGAAGGAAAGAUGUAACAUGGAACAGCAUUCCAUCUAUUACAGAAGGCACAUGGGCAACAAUGAUCACCCCAGCAUUCUCCUACGUUGACCUUAAAGACAAUCUGUUCAACAGAGGAUUGAGCAUCA
B11: chr10:70021928:70021929:-_ENSMUSG00000037747_ENSMUST00000162251|mus_hu|FALSE|FALSE (ssRNA)
RNA: GGGAGUUCUACAGUCCGACGAUCAUGCUUCAGUGGAAAACAUCUGGUGAUAAAAAUGGACAACAGAGGACCAAUGCUCCUAAGGGAGGAAAAGGGGCUGAGUAAGAAUAAGAAAAGUGGGCAUUAACGUCCAACACUGAUAUUCAACAGAGGAUUGAGCAUCA
B12: chr10:70021928:70021929:-_ENSMUSG00000037747_ENSMUST00000162251|mus_hu|motif|central (ssRNA)
RNA: B11 RNA with U80G, A81G
B13: 19988787_19988907_277_5pUTR_ENSG00000144566_ENST00000273047|human|control|control (ssRNA)
RNA: GGGAGUUCUACAGUCCGACGAUCCGGCGUCGCCUGCUCUUAGCGCCGCUCCCCUCACACUGGACUGUGCGGGGCUCGUGCCGUGGUGCCGCCCCUGUCGGGCUCCGUCUCCGCCUCUCGCCGCUCCCCCUUCCUCUUUCCUUUCAACAGAGGAUUGAGCAUCA
B14: 178098831_178098951_708_CDS_ENSG00000116044_ENST00000397062|human|control|control (ssRNA)
RNA: GGGAGUUCUACAGUCCGACGAUCGAAAAAGGCUUUCUCUUGCUCCUUUUGGAGUUGUUCUUGUCUUUCCUUUUCAAGUUUUUUCUGUUUUUCCAGCUCAUACUCUUUCCGUCGCUGACUGAAGUCAAAUACUUCUCGACUUACCAACAGAGGAUUGAGCAUCA
B15: chr10:1038518:1038519:+_ENSG00000107937_ENST00000545048|hu_hu|hu_hu_hu_mus_False|68_68 (ssRNA)
RNA: GGGAGUUCUACAGUCCGACGAUCCAGUCUGUCAUGGUAAUUCUGUUGAGUAAAUUUGACUUUUCUCAUGUAAAAAUGUCGAAUCCGAUGAAUUUGAUAAUGUUUAUGAAUAACCGUUGGAGUCUUUCGUUGAGUCUUGGAUAACAACAGAGGAUUGAGCAUCA
B16: chr8:30550554:30550555:-_ENSG00000104687_ENST00000414019|hu_mus|FALSE|FALSE (ssRNA)
RNA: GGGAGUUCUACAGUCCGACGAUCGCCGGCAUUCUCCAGUUCCUCGGUGCAGUUGGAACUGAUGAGUGAAUCAAAAUUUCUCAGUACCUUAUCAUGCCUGAUCAUAAGAGAUGUCUUGGAGCCCAGGGCAGAGAGGAUGCCCGCCAACAGAGGAUUGAGCAUCA
B17: chr6:106728040:106728041:+_ENSMUSG00000013736_ENSMUST00000057578|mus_mus|FALSE|FALSE (ssRNA)
RNA: GGGAGUUCUACAGUCCGACGAUCAGGAGCCACACCAAGAUCAUAGAUCAGGUGGAUCAAAUGGUUUACAUGGUCACCAGUAAGAAUUUUCUUCAGUUCUACCCAAAUCCUCUCUCCUGAUAUUCCAGCCAAACCUUUGGCAUUCAACAGAGGAUUGAGCAUCA
B18: chr22:19452774:19452775:-_ENSG00000070010_ENST00000399523|hu_hu|hu_hu_hu_mus_False|88_108 (ssRNA)
RNA: GGGAGUUCUACAGUCCGACGAUCCUUUUCAUUAUAGUUGAUAGCAAUCACAUCCCCAGUCGUCAGACAGGCGAAGUUUCUCAAUGCAUUUUCUAAUACCGCUUUAGGGUUGGUAAUAUCCAGGAAGUCUGGGCUCUGAGGCUGCAACAGAGGAUUGAGCAUCA
B19: chr7:148083511:148083512:+_ENSMUSG00000025487_ENSMUST00000026560|mus_mus|motif|central (ssRNA)
RNA: GGGAGUUCUACAGUCCGACGAUCCAAAUCCAGCACUCGCGGCUGCACCCACGUCAUGUGAACCCGCUUGUCCACCUCGUCGGUGCUGCCUCUCACCAGCCCCACCGAGAGUGCCUUCAUCACCAGCAACUCCACCUUGUUGACCAACAGAGGAUUGAGCAUCA
B20: chr12:48362563:48362564:+_ENSG00000134291_ENST00000256686|hu_hu|hu_hu_hu_mus_False|1_68 (ssRNA)
RNA: GGGAGUUCUACAGUCCGACGAUCUCCGUCAAGCCCUUCGAUAGACCCUUGCGGGGGAAACUGUAAUAAUUCUAACUGGGGAAGGAAAAGAAACGCCAAAAACUUUCCAAAAAGCGGGGGUGGGGUGAGGCGGGAGGUUGGGAACAACAGAGGAUUGAGCAUCA
B21: chr12:48362563:48362564:+_ENSG00000134291_ENST00000256686|hu_hu|hu_hu_hu_mus_False|68_108 (ssRNA)
RNA: GGGAGUUCUACAGUCCGACGAUCUCCGAAGGGUGAAUCGAUAGACCCUUGCGGGGGAAACUGUAAUAAUUCUAACUGGGGAAGGAAAAGAAACGCCAAAAACUUUCCAAAAAGCGGGGGUGGGGUGAGGCGGGAGGGGGAGGUCAACAGAGGAUUGAGCAUCA
B22: chr16:46836887:46836888:-_ENSG00000155330_ENST00000285697|hu_mus|motif|central (ssRNA)
RNA: GGGAGUUCUACAGUCCGACGAUCACCAACAGAGUUUGAAGACAAAUAUCAGAGAAUAAGUCUUUGAUUGAUAAUUUUUCGGUUUAUUUCUGCCAAGGCAACUGAAAACACGAAAGCCUUCUCAUCAGAGAGGUUAGCAUAGAUCAACAGAGGAUUGAGCAUCA
B23: chr9:127911758:127911759:-_ENSG00000119414_ENST00000373547|hu_mus|motif|central (ssRNA)
RNA: GGGAGUUCUACAGUCCGACGAUCUCUCAAACGAGUCCAAGGUGGGGUAGGAGGAGUGACAAAACUGAUAGAAAAACACUGCGGUUGACACCAUAACAAACAAUAAAUUUAGAUAAUUUAAAAUUAAAAAAAAAGGCAAGAGGCCAACAGAGGAUUGAGCAUCA
B24: 118497214_118499730_2480_CDS_ENSG00000065183_ENST00000349139|human|control|control (ssRNA)
RNA: GGGAGUUCUACAGUCCGACGAUCAUAAGAGAAAGGCAGCACAAGUAGAGAUUCUUCCAGCUCACUCGACUUGAUCCCUUUAAAAAUCUCUAAUACAUAAGCUGAAGGUGAGAUACUGCCAUAAGCCAUUAGGAUGGGGUUGCUCAACAGAGGAUUGAGCAUCA
B25: chr9:127911758:127911759:-_ENSG00000119414_ENST00000373547|hu_mus|FALSE|FALSE (ssRNA)
RNA: B23 RNA with G82U, G83A
B26: chr12:48362563:48362564:+_ENSG00000134291_ENST00000256686|hu_hu|hu_hu_hu_mus_False|68_68 (ssRNA)
RNA: B20 RNA with U137G, U138G, G140A, A142G, A143U

Positions count from the first letter of the chain named. The full ranking holds about 24,000 sequences; the median of “enrichment r” is about 0.99, and the highest 2% start at about 3.7. What follows is part of a selection rich in the highest values, with near analogues and random picks from the rest.

The test addresses T1, UNK ZnF1-3. Nature of the test: nsRBNS (natural sequence RNA bind-n-seq); RBNS binding buffer (assumed for nsRBNS): 25 mM Tris pH 7.5, 150 mM KCl, 3 mM MgCl2, 0.01% Triton X-100, 500 ug/ml BSA, 20 U/ml SUPERase-In, 4 C; UNK is unkempt and MSI1 is Musashi-1; names of the RNAs are library labels; protein concentration not given here; high values mean tight binding.
The molecule B1 showed a binding signal of 1.34 enrichment R.

In turn, B2 returned a binding signal of 0.807 enrichment R.

Turning to B3, the binding signal was found to be 0.931 enrichment R.

With B4, the binding signal amounted to 1.03 enrichment R.

B5 registered a binding signal of 0.859 enrichment R.

In turn, B6 came in with a binding signal of 0.908 enrichment R.

On to B7, for which the binding signal worked out at 1.77 enrichment R.

B8 yielded a binding signal of 4.45 enrichment R.

The molecule B9 registered a binding signal of 1.11 enrichment R.

Regarding B10, the binding signal was determined as 0.856 enrichment R.

On to B11, for which the binding signal was 4.68 enrichment R.

For B12, the binding signal is 4.93 enrichment R.

The molecule B13 returned a binding signal of 0.72 enrichment R.

Turning to B14, the binding signal worked out at 0.134 enrichment R.

Molecule B15 had a binding signal of 0.535 enrichment R.

B16 came in with a binding signal of 1.28 enrichment R.

The molecule B17 showed a binding signal of 0.982 enrichment R.

B18 had a binding signal of 0.864 enrichment R.

As to B19, the binding signal was 0.75 enrichment R.

B20 displayed a binding signal of 3.33 enrichment R.

For the molecule B21, the binding signal was found to be 3.2 enrichment R.

With B22, the binding signal was 0.868 enrichment R.

Consider B23, for which the binding signal came out at 14 enrichment R.

B24: the binding signal was 1.8 enrichment R.

As to B25, the binding signal was found to be 10.5 enrichment R.

In the case of B26, the binding signal is 4.07 enrichment R.
